Measured values published in the supplement of paper PMC7156485.
Values without a mark were called inactive.

system: TDF; experiment: H1.0 immunofluorescence intensity relative to DMSO (% of DMSO); higher = stronger H1.0 induction, active = 120 or more; details: concentration: 10 µM; 24 h
Method in brief: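 Six fields per well were imaged at ×10 after the cells were fixed in 3.7% formaldehyde and stained with a rabbit anti-H1.0 antibody, an AlexaFluor 647 secondary and DAPI. The HCC1569 and TDF cells had been plated at 800 per well in 384-well plates (RPMI, 10% FBS) and treated in triplicate with compounds at 10 µM for 24 h at 37 °C. The values are the median of replicates of H1.0 nuclear intensity or cell number, as percent of the plate control. Smoothing for positional effects was applied to HCC1569 data.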
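Also: TDF is a line of transformed human dermal fibroblasts of mesenchymal origin.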

SMILES | H1.0 immunofluorescence intensity
CCCCCC=CCC=CCCCCCCCC(=O)NCC(=O)O [N-Linoleoylglycine] | 96.8
COc1cc2nc(N3CCN(C(=O)c4ccco4)CC3)nc(N)c2cc1OC.Cl [Prazosin hydrochloride] | 93.6
CN1CCN(C2=Nc3ccccc3Oc3ccc(Cl)cc32)CC1.O=C(O)CCC(=O)O [Loxapine succinate] | 95.8
CC1(C)OC2CC3C4CC(F)C5=CC(=O)C=CC5(C)C4(F)C(O)CC3(C)C2(C(=O)CO)O1 (stereo unspecified) [Fluocinolone acetonide] | 88.2
COc1cc(O)c2c(c1)oc(=O)c1c3cc(O)c(O)cc3oc21 [Wedelolactone] | 101
Cc1ccc(Cl)c(Nc2ccccc2C(=O)[O-])c1Cl.[Na+] [sodium 2-(2,6-dichloro-3-methylanilino)benzoate] | 97.9
CCCCCC=CCC1OC1CC=CCC=CCCCC(=O)O (stereo unspecified) [11,12-Epoxyeicosatrienoic acid] | 93.8
COc1cc2nccc(Oc3ccc(NC(=O)NC4CC4)c(Cl)c3)c2cc1C(N)=O | 89.2
COc1cc2ncnc(Sc3nnc(C)s3)c2cc1OC | 108
Nc1ccc(CCNc2ncnc3c2ncn3C2OC(CO)C(O)C2O)cc1 (stereo unspecified) [N6-2-(4-Aminophenyl)ethyladenosine] | 85.9
Cc1c[nH]c(C=C2C(=O)Nc3ccccc32)c1CCC(=O)O | 95.4
